Most compounds without a hit are left out; they make up all but 1.4% or so of the library.
Mtb MbtI inh: MbtI salicylate synthase inhibitors, primary screen, biochemical, fluorescence intensity. 100,000 tested, 0.89% active. inhibition, % (test concentration not listed). AID 493033, 2011. purified MbtI enzyme, fluorescence intensity read-out; in the data active = inhibition mostly above about 56%, no sharp cut-off; inactive = mostly below about 77%
Target sequence (P9WFX0 whole entry, looked up): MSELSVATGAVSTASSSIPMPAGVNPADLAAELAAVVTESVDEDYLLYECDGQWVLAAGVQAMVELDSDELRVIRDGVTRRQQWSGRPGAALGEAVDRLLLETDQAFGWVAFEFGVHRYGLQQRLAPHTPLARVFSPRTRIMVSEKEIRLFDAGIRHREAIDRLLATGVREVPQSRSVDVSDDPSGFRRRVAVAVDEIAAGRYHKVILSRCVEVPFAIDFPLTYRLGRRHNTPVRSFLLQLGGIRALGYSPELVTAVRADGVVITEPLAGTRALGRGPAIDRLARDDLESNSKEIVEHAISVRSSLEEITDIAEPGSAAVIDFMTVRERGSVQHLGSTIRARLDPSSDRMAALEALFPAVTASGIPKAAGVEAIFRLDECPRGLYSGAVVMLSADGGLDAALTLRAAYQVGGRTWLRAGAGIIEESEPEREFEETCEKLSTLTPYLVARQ
Polio RdRp inh: poliovirus RdRp elongation inhibitors, primary screen, biochemical, fluorescence polarization, total intensity; Genome polyprotein (Poliovirus type 1 (strain Mahoney)), P03300; poliovirus polymerase elongation; stronger effect = lower value; % elongation, % (compound at 16.7 µg/mL); 150,000 tested, 0.66% active; AID 588519, 2011; in the data active = % elongation below about 90%
Mtb MenB inh: M. tuberculosis MenB inhibitors, primary screen, biochemical, absorbance | inhibition, % (no concentration beside the values) | 100,000 tested, 0.43% active | MenB enzyme assay, absorbance read-out; in the data active = inhibition above about 21%, passing the limit was not always enough
AID504770: growth inhibition of E. coli YBA685, primary screen, V. cholerae RctB inhibitors | E. coli YBA685 rctB-dependent plasmid, OD600 growth, 3 h; stronger effect = lower value | z-score (concentration not given with the values) | 130,000 tested, 0.27% active; in the data active = z-score below about -2, passing the limit was not always enough
Active calls of the source: *; i = inactive; x = no result shown; ! = repeats disagree.

SMILES	Mtb MbtI inh	Polio RdRp inh	Mtb MenB inh	AID504770
O=C(O)CCC(=O)N1N=C(c2ccccc2)CC1c1ccc2nccnc2c1 (configuration not stated)	15.0	99.0	49.9*	-0.6
NC(=O)c1ccc(NC(=O)CN2CC(=O)Nc3ccccc32)cc1	10.2	103.0	-13.2	-0.75
Brc1ccc(C2=Nn3c(Cn4nnc5ccccc54)nnc3SC2)cc1	68.1*	69.0*	-4.9	0.25
CCOc1ccc2c(c1)[nH]c(=S)n2C	78.5*	95.0	-50.1	0.3
S=c1[nH]nc(-c2ccccc2)n1-c1ccccc1	3.2	101.0	-17.1	0.05
CCN(CC)C(=O)CN1C(=O)COCC1=O	-8.6	99.0	26.2*	0.05
CC(NC(CC(=O)c1ccc(F)cc1)C(=O)O)c1ccccc1 (configuration not stated)	x	105.0	83.3*	-0.5
C/C(=N\NC(=O)c1ccn[nH]1)c1cc(O)ccc1O	71.2*	104.0	-31.0	-0.9
Clc1cccc2sc(N3CCCC3)nc12	-0.9	102.0	-4.0	-0.8
CCOc1ccccc1C1C(C#N)=C(SC)NC(=O)C1C(=O)OC (configuration not stated)	x	x	x	0.7
Cc1[nH]n(-c2ccccc2)c(=O)c1Sc1ccc(Cl)cc1	-207.3	102.0	-6.1	-0.8
Cc1ccc(CNc2n[nH]c(=S)s2)cc1	x	x	x	0.5
COc1ccc(CC(CN)c2ccccc2)cc1 (configuration not stated)	1.2	102.0	36.0*	1.05
COc1ccc2c(c1)CCc1sc(NC(=O)c3cccc(Br)c3)nc1-2	x	101.0	x	x
CCc1ccc(C2=CC(=O)C=CC2=O)cc1	43.1	102.0	1.8	-0.15
CCCNC(=O)c1ccc(N2CC3CC(C2)c2cccc(=O)n2C3)c(NC(=O)Nc2ccc(Cl)cc2)c1 (configuration not stated)	-6.1	99.0	-17.4	-0.05
CCN1CCCC1CNC(=O)Nc1cn(CC(C)C)c(=O)c2ccccc12 (configuration not stated)	-27.9	100.0	-9.8	-0.3
N#CCn1cc(/C=C2\C(=O)NC(=O)N(c3cccc(F)c3)C2=O)c2ccccc21	74.2*	101.0	-23.7	1.85
CNC(=O)c1sc(NCc2ccco2)nc1C	97.8*	77.0*	-25.3	0.15
CCN(CC)CCC(=O)c1ccc(F)cc1	x	104.0	11.5	0.8
c1ccn2c(c1)nc1c2nc2ccccn21	77.4	101.0	-18.1	-0.55
O=C(Cc1nc2ccccc2[nH]1)Oc1ccccc1	x	75.0*	7.1	-1.6
COc1ccc(-c2c(C#N)c(N)nc(OC)c2C#N)cc1	41.7	101.0	-28.3	0.1
O=c1sn(-c2ccccc2C(F)(F)F)c(=O)n1CC1CC1	98.7*	100.0	2.6	-1.2
CC(C)(C)c1ccc(O)c(N)c1	99.3*	98.0	-23.1	-0.05
SMILES	Mtb MbtI inh	Polio RdRp inh	Mtb MenB inh	AID504770
CC(C)CNC(=O)c1cccc(S(=O)(=O)N2CCCCC2)c1	-7.6	105.0	x	-4.8*
CCOC(=O)Oc1cc2oc(=O)sc2cc1Cl	22.3	98.0	6.2	-0.15
Cc1sc2cc(-[n+]3ccc(O)cc3)ccc2[n+]1-c1ccccc1	94.8*	100.0	x	0.9
CC1=C(c2ccc(C)cc2)S(=O)(=O)NC1=NCCN1CCOCC1	14.8	102.0	-9.3	1.9
CCOC(=O)c1c(NC(=O)c2cc(-c3ccc(OC)cc3)on2)sc(C)c1C	x	84.0*	x	x
CCN(C(=O)Cn1c(=O)oc2cc(Cl)ccc21)c1cccc(C(F)(F)F)c1	x	82.0*	x	x
CCCCS(=O)(=O)Nc1ccc(C)cn1	100.6	83.0*	0.0	0.55
COc1ccc(-c2csc(C3=C(O)CN(CCCN4CCOCC4)C3=N)n2)cc1OC	0.5	98.0	-5.0	0.15
CN(C)C1CCS(=O)(=O)C1 (configuration not stated)	-12.6	102.0	-36.0	-0.55
CC(=O)O[C@]1(C(C)=O)CCC2C3C[C@H](C)C4=CC(=O)CC[C@]4(C)C3CC[C@@]21C (some centres not stated)	-14.2	100.0	-2.5	0.15
COc1ccc(-n2c(-c3ccco3)nc3ccccc3c2=O)cc1	-1.3	100.0	-2.1	0
O=c1[nH]c(=S)n(-c2cccc(Cl)c2)c2c1CN(C1CCCC1)CN2	16.0	99.0	51.6*	-0.35
CCOC(=O)c1c(C)n(C)c2ccc(OCC)cc12	x	105.0	-26.0	0
C=CCn1c(Cc2ccc(OC)c(Cl)c2)n[nH]c1=S	90.7*	103.0	-20.5	1.75
Cc1[nH]n(-c2ccc(Cl)cc2)c(=O)c1C=O	70.9*	100.0	5.4	-0.3
CCn1cc(C(=O)O)c(=O)c2cc(F)c(N3CCN(C(=O)c4ccc(F)cc4)CC3)cc21	-94.0	102.0	-18.7	-3.65*
CCOC(=O)c1c(NC(=O)c2cc(-c3cccc(OC)c3)on2)sc(C)c1C	46.3	102.0	-8.5	-0.9
CC1(C)OC(=O)C(=C2C3CC4CC(C3)CC2C4)C(=O)O1	0.8	101.0	-11.5	1
COc1cccc(C(=O)CS)c1	86.7*	101.0	-9.7	2.35
CC(C)CN1C(=O)C(O)(c2nnc(-c3ccccc3)o2)c2ccccc21 (configuration not stated)	10.1	105.0	5.0	1.05
CCN(CC)S(=O)(=O)c1ccc(NC(=O)CCn2c(=O)oc3ccccc32)cc1	8.4	101.0	-10.6	0.65
CC(C)(C)NS(=O)(=O)Nc1ccccc1	0.3	101.0	35.9*	0.85
CCOC(=O)/C=C(\C)Sc1cc(=O)oc2ccccc12	-4.2	84.0*	0.2	-0.35
CC(c1ccccc1)n1c(=S)[nH]c2ccccc21 (configuration not stated)	89.1*	103.0	-13.3	-0.15
COc1ccc2c(c1)Cc1sc(NC(=O)c3ccc(Cl)cc3)nc1-2	x	88.0*	x	x
SMILES	Mtb MbtI inh	Polio RdRp inh	Mtb MenB inh	AID504770
CCCCn1c(=S)[nH]c2ccccc21	11.9	102.0	-12.4	-0.55
N#Cc1c(N)cc(N)[nH]c1=S	96.8*	104.0	-0.9	-0.8
O=C1C=CC(=O)N1c1ccccc1Sc1ccccc1	98.7*	101.0	x	-0.6
N#CSc1cnc(NC2CCCCC2)s1	74.0*	94.0	-177.6	-0.4
O=C(NCc1ccco1)c1ccc(-n2nncc2-c2ccccc2)cc1	16.5	103.0	-4.8	0.95
COCCNC(=S)N1CCC(C(=O)c2ccc(F)cc2)CC1	-2.2	103.0	37.4*	0.25
COc1ccc(C(=O)COC(=O)CCn2c(C)csc2=O)cc1Cl	-4.2	103.0	-25.5	-0.45
O=C1C=CC(=O)C(CCC2=CC(=O)C=CC2=O)=C1	98.1*	101.0	14.2	0.6
O=c1[nH]cnc2c1nnn2Cc1ccc(F)cc1	x	102.0	-2.9	-1.45
O=C(Cc1nc2ccccc2[nH]1)c1ccccc1	7.0	98.0	x	1
Cc1cc(NC(=S)N(C)C)ccc1Br	96.2*	97.0	-5.2	1.95
